uPA generation: cell surface uPA generation inhibition. cell surface uPA generation assay, qHTS. Potency, µM (highest dose often 38.3 µM), inactives show top-dose activity change, negative = inhibition, actives largely listed as inhibitors. actives 0.31% (n = 330,000). AID 540303; active = well fitted inhibition curve with a large enough effect; inconclusive = small, poorly fitted or top-dose-only effect; inactive = no such curve, though single readings can be large or run the other way; tested in mouse RAW 264.7 cells; also: potency is read from the fitted curve at half-maximal effect; nearly all actives have a fitted effect of over 55% in size
HT1080NT lethal: kills 2HG-producing HT-1080-NT fibrosarcoma cells; HT-1080-NT fibrosarcoma viability, CellTiter-Glo ATP luminescence, 48 h; Potency, µM (titrated, usually from 46.1 µM), for inactives: top-dose activity, negative = less viability, hits mostly cytotoxic; actives 1.6% (n = 360,000);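 also: NT is the 2HG producing partner of a matched IDH1 knockdown line; potency is read from the fitted curve at half-maximal effect; 0% = DMSO-treated cells and -100% = media-only wells without cells; nearly all actives have a fitted effect of over 55% in size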
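Fibrosarcoma NT cells, 750 per well in 5% FBS RPMI, were exposed to compound for 48 hours. Viability: CellTiter-Glo luminescence.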
HT1080 IDH1KD tx: HT-1080 IDH1 knockdown cell toxicity (counter line). Potency, µM (titrated, usually from 46.1 µM), without a hit: at the top dose activity, negative = toxicity, actives largely listed as cytotoxic. HT-1080 IDH1 knockdown viability, ATP luminescence, 48 h. actives 2% (n = 360,000);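 also: potency is read from the fitted curve at half-maximal effect; 0% = DMSO wells and -100% = cell-free medium wells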
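After a 2 h attachment period, IDH1KD HT-1080 cells took pin-transferred compound for 48 h at 37 °C; ATP-based luminescence after 10 min room-temperature reagent incubation reported viability.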
IL1B secr inh: inflammasome signaling inhibition, IL-1 beta readout | THP-1 LPS/ATP IL-1B secretion, AlphaLISA, 16 h; hits give low values | activity change, % at 57.5 µM | actives 4.7% (n = 360,000); in the data active = activity change below about -50%; inconclusive = mostly about -30% to -49%
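Secreted IL-1B measured by AlphaLISA bead assay after 16 h compound exposure of THP-1 cells; compounds (final up to 57.5 uM) added 1 h before LPS (250 ng/mL) and ATP (1.25 mM) stimulation; lower signal means less secretion.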
DT40 TDP1 no CPT: qHTS for Inhibitors of human tyrosyl-DNA phosphodiesterase 1 (TDP1): qHTS in cells in absence of CPT. DT40 Tdp1-/- hTDP1 cells, no CPT, ATP luminescence, 48 h. Potency, µM (titrated, usually from 46.2 µM), for inactives: top-dose activity change, negative = growth inhibition, actives largely listed as inhibitors. actives 15% (n = 420,000); also: potency is read from the fitted curve at half-maximal effect; nearly all actives have a fitted effect of over 55% in size
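No-CPT arm: Tdp1-/-;hTDP1 DT40 cells (400/well) plus compounds, incubated ≥48 hr at 37 °C. Readout CellTiter-Glo luminescence.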
DT40 TDP1 CPT: DT40-hTDP1 cell growth loss with CPT | Potency, µM (titrated, usually from 46.2 µM), inactives show at the highest dose activity change, negative = growth inhibition, actives largely listed as inhibitors | chicken DT40 Tdp1-/-;hTDP1 cells + 20 nM CPT, ATP luminescence, 48 h | actives 12% (n = 420,000); also: potency is read from the fitted curve at half-maximal effect; nearly all actives have a fitted effect of over 55% in size
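Chicken DT40 Tdp1-/- cells complemented with human TDP1, 400 cells/well, exposed to compounds plus 20 nM camptothecin for at least 48 h at 37 C; viability read as ATP content by CellTiter-Glo luminescence.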
Starred values were filed as active, the others as inactive; u = inconclusive; x = not tested or not shown; [ ] = dose if it differs, or a comment. Hits are enriched below; roughly 19% of the tested compounds scored in any of these assays. Unless noted, calls follow the shape of the dose curve; as a rule, active = well fitted curve in the direction sought with a large enough effect; inconclusive = small, poorly fitted or top-dose-only effect, or another doubt; inactive = no such curve, though single readings can be large; an effect the other way counts as inactive or inconclusive. Unless noted, % is scaled to controls: 0 for no effect and ±100 for the full control effect.

SMILES	uPA generation	HT1080NT lethal	HT1080 IDH1KD tx	IL1B secr inh	DT40 TDP1 no CPT	DT40 TDP1 CPT
Cc1ccc(S(=O)(=O)N2CCCC(c3nc4c(nnn4Cc4ccc(OC(F)(F)F)cc4)c(=O)[nH]3)C2)cc1 (centres undefined)	x	x	x	x	-12.5%	-6.4%
CCCCCCCCN1C(=O)[C@H](CC(=O)N2CCSCC2)C[C@@]2(C(=O)OC)CCCCC=C12	x	u	u	-68.0*	u	u
COc1cc(/C=N/NC(=O)c2cccc([N+](=O)[O-])c2)ccc1O	1.7%	12.1%	-3.1%	10.1	5.4%	1.1%
O=C(c1ccc(F)cc1)N1CCCC(C(=O)N2CCc3ccccc3C2)C1 (centres undefined)	-0.4%	3.1%	-1.0%	-24.7	-25.2%	u
COc1ccc(-c2nc3cnc(N4CCN(C)CC4)nc3n(CCc3ccccc3)c2=O)cc1	x	x	x	x	-2.2%	0.5%
COc1ccc(Br)c(C=O)c1OS(=O)(=O)c1ccc(C)cc1	x	-3.0%	u	19.2	u	u
Cc1ccc(OCCCCNC2CCCC(C)C2C)c(C)c1 (centres undefined)	-7.8%	20.6µM*	u	-95.3*	7.31µM*	8.2µM*
Clc1cccc(-c2nc3c4ccccc4ccn3c2Cc2ccccc2)c1	x	-29.0%	u	2.1	u	u
Cc1ccc(N(CC(=O)N2CCCCCC2)S(C)(=O)=O)c(C)c1	x	0.1%	-1.3%	-8.8	-14.4%	-9.0%
COc1ccc(CC(=O)Nc2ccc(-c3noc(-c4cc(OC)c(OC)c(OC)c4)n3)cc2)cc1	-4.0%	u	u	49.1	u	u
O=S(=O)(c1ccccc1)N(CC1CO1)c1cccc2ccccc12 (centres undefined)	-4.7%	-18.3%	u	-68.6*	23.1µM*	20.6µM*
O=c1c(-c2ccccc2)nc2cnc(N3CCOCC3)nc2n1Cc1ccc(F)cc1	x	x	x	x	-2.0%	-14.8%
Cc1ccc(NC(=O)c2cc(S(=O)(=O)NCCC3=CCCCC3)ccc2F)cc1F	-4.5%	u	u	-76.9*	16.4µM*	u
CC(C)c1ccc(NC(=O)C2CCCN(S(=O)(=O)c3ccc4[nH]c(=O)oc4c3)C2)cc1 (centres undefined)	x	x	x	x	u	-26.2%
CCc1ccccc1Nc1nn2c(=O)c3ccc(C(=O)NC4CCCCC4)cc3nc2s1	x	x	x	x	13µM*	10.3µM*
Cc1cc(C)nc(NC(=O)c2c(-c3ccccc3Cl)noc2C)c1	2.3%	2.5%	7.3%	0.1	20.6µM*	u
CCCCN(C=O)c1c(CC)nc2c(OCCC)cccn12	x	22.6%	17.5%	34.2	u	-55.5%
CC(C)(C)S(=O)N1Cc2cc(C(=O)N[C@@H]3CCN(Cc4ccccc4)C3)nc(-c3cccc(-c4cc5ccccc5o4)c3)c2[C@@H]1CCO (some centres undefined)	x	u	u	u	23.1µM*	u
COc1cccc(OCC(=O)Nc2nnc3n2CCS3)c1	x	x	x	x	-0.5%	-19.3%
COc1ccc(C(=O)NC(=S)NNC(=O)c2ccccc2O)cc1	-10.5%	-15.7%	-25.4%	63.2	11.6µM*	14.6µM*
C[C@@H]1CN([C@H](C)CO)C(=O)c2cccc(NC(=O)Nc3ccc(F)cc3)c2O[C@H]1CN(C)C(=O)Nc1ccc(C(F)(F)F)cc1	u	u	u	-70.2*	u	u
COc1ccc(NC(=O)c2cc(S(=O)(=O)N3CCc4ccccc43)cn2C)cc1	0.6%	2.0%	-9.1%	-1.4	u	10.3µM*
COc1cccc(N2CCN(C(=O)CCCCCn3c(=S)[nH]c4cc5c(cc4c3=O)OCO5)CC2)c1	10.7%	9.4%	10.1%	0.0	u	20.6µM*
CSc1nnc(NC(=O)c2ccc(S(=O)(=O)N3CCOCC3)cc2)s1	-2.5%	12.6%	18.0%	0.0	15.4%	-2.0%
COc1ccc(-n2nc3ccc(NC(=O)c4ccc(C#N)cc4F)cc3n2)cc1Cl	x	x	x	x	-1.2%	-19.1%
SMILES	uPA generation	HT1080NT lethal	HT1080 IDH1KD tx	IL1B secr inh	DT40 TDP1 no CPT	DT40 TDP1 CPT
O=C1c2ccccc2NC(c2cc(Br)c3c(c2)OCO3)N1Cc1ccco1 (centres undefined)	x	x	x	x	17.8µM*	u
COc1cccc(-c2nn(C)c3sc(C(=O)NCc4ccc5c(c4)OCO5)cc23)c1	22.5%	6.3%	-7.1%	-13.3	u	13µM*
COc1ccc(C(=O)N2CCN(c3nc(C4CC4)nc4sc(C)c(C)c34)CC2)cc1	5.5%	-8.2%	-8.4%	-64.7*	20.6µM*	u
CCc1ccc(NC(=O)CSc2nc3cc(C(=O)OC)ccc3c(=O)n2Cc2ccco2)cc1	-0.2%	-13.8%	-5.5%	-8.5	10.3µM*	16.4µM*
Cc1ccc(CN(CC2CCCO2)C(=O)CN2C(=O)C(C(C)C)Oc3ccccc32)o1 (centres undefined)	x	-0.8%	-20.5%	-14.8	u	25.9µM*
O=C(Nc1ccc2nc(-c3cccnc3)[nH]c2c1)c1ccco1	u	9.8%	9.4%	-16.8	-28.0%	u
CC(C)Sc1ncc(Cl)c(C(=O)N(Cc2ccc(F)cc2)C2CCS(=O)(=O)C2)n1 (centres undefined)	x	x	x	x	23.1µM*	u
CN(CC(=O)Nc1cc(Cl)ccc1-n1cncn1)Cc1ccccc1N1CCOCC1	x	-14.8%	-2.4%	3.3	u	23.1µM*
O=C(N/N=C/c1ccc(-c2cccc([N+](=O)[O-])c2)o1)c1ccc([N+](=O)[O-])cc1	-1.5%	-3.8%	-11.1%	-50.5*	16.4µM*	u
CCOC(=O)c1c(C)[nH]c(C)c1S(=O)(=O)N1CCCC(C(=O)NCc2ccc(N(C)C)cc2)C1 (centres undefined)	x	x	x	x	0.8%	u
Cc1ccn2c(NC(=O)c3cccc(Cl)c3)c(-c3ccccc3)nc2c1	x	x	x	x	23.1µM*	u
CCc1cccc(NC(=O)CCS(=O)(=O)c2ccc(Br)cc2)c1	1.9%	13.3%	8.7%	23.4	29.1µM*	23.1µM*
CN(C)c1ccc(-c2nc(NC3CCNCC3)c3ccccc3n2)cc1	x	x	x	x	1.16µM*	1.3µM*
COc1ccc(NS(=O)(=O)c2ccc(F)c(F)c2F)cc1S(=O)(=O)N1CCOCC1	13.5%	10.1%	-0.3%	10.6	23.2%	-11.2%
O=C(c1ccccc1)c1cc(Cl)ccc1N1C(=O)C=CC1=O	-9.9%	18.4µM*	23.1µM*	-80.5*	1.16µM*	2.31µM*
COC(=O)c1ccccc1NC(=O)NC1CCN(Cc2ccccc2)CC1	x	-4.7%	-0.2%	0.7	u	u
Cc1oc(-c2ccccc2NC(=O)c2ccccn2)nc1CNC(=O)c1ccc(Oc2ccccc2)o1	x	x	x	x	-22.8%	1.2%[9.04 µM]
CCNc1nc(C#N)nc(NCC)n1	x	x	x	x	-17.7%	6.4%

From PubChem
